Source: PubChem BioAssay AID588855 (National Center for Advancing Translational Sciences (NCATS), 2011)
In all, about 410,000 compounds went through this assay and about 5,000 (1.2%) were called active. Not shown: some 13% with an inconclusive outcome. Calls come from the whole dose curve; as a rule, active = well fitted inhibition curve with a large enough effect; inconclusive = small, poorly fitted or top-dose-only effect; inactive = no such curve, though single readings can be large or run the other way. For the sample, actives were picked, then their nearest neighbours and some compounds at random.

experiment: qHTS for Inhibitors of TGF-b; settings: HepG2 CAGA-GFP TGF-b/SMAD3 reporter, GFP fluorescence, 18 h, TGF-beta stimulated, 500 pg/mL final; series mostly up to 46.1 µM; activity, negative = inhibition: at the top concentration; note: nearly all actives have a fitted effect of over 65% in size
How it was run: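 GFP signal (ex488/em500-530) from TGF-beta-stimulated HEPG2 CAGA-GFP cells, 500 pg/mL final, 18 h at 37 degrees C in DMEM plus 1% FBS, normalized to unstimulated and DMSO-stimulated controls.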
% is set by controls: 0 for no effect and ±100 for the full control effect; potency is the fitted concentration of half-maximal effect.

| SMILES | activity, negative = inhibition | Potency |
| --- | --- | --- |
| Cc1ccc2oc3c(c(=O)c2c1)C(c1ccc([N+](=O)[O-])cc1)N(CCCN1CCOCC1)C3=O (stereo unspecified) | 13.7% (inactive) | – |
| CCc1ccc(S(=O)(=O)Nc2cc3c(C(=O)OCc4ccccc4)c(C)oc3c3ccccc23)cc1 | -10.1% (inactive) | – |
| CN(NC(=O)c1ccccc1F)c1nc(C(F)(F)F)nc2ccccc12 | -21.4% (inactive) | – |
| Cc1cccc(C)c1-n1ncc(C(=O)NCCCN2CCCCC2)c1C1CCN(C(=O)OC(C)(C)C)CC1 | -1.79% (inactive) | – |
| O=C1CSC2(C(=O)N(Cc3ccccc3)c3ccccc32)N1c1cccc(F)c1 (stereo unspecified) | -24.9% (inactive) | – |
| CCc1nc2c(OCc3cccc(OC)c3)cccn2c1N(C)C(=O)C(C)C | -1.92% (inactive) | – |
| O=C1c2ccccc2C(=O)N1CCOc1ccc(F)cc1 | -1.94% (inactive) | – |
| Cc1ccc(CNC(=O)CSc2c3c(nc4cc(Cl)ccc24)CCCC3)cc1 | 6.3% (inactive) | – |
| Cc1ccc(C)c(S(=O)(=O)n2nc(C)c(S(=O)(=O)N3CCC(C)CC3)c2C)c1 | 1.69% (inactive) | – |
| CC(C)CCNC(=O)CSc1nc2ccccc2nc1Cc1ccc(Cl)cc1 | 28.6% (inactive) | – |
| CCc1ccccc1NC(=O)c1cnn(-c2ccc(F)cc2)c1C1CCNCC1 | 3.86% (inactive) | – |
| O=C1C[C@@H](c2ccc3ccccc3c2)N1S(=O)(=O)c1ccccc1[N+](=O)[O-] | -8.79% (inactive) | – |
| Cc1onc(C(=O)Nc2ccc3c(c2)OCO3)c1[N+](=O)[O-] | 3.23% (inactive) | – |
| O=C(Nc1cccc2cccnc12)c1cccc2c(Br)cccc12 | -11.1% (inactive) | – |
| CCOc1ccc(C(NC(=O)c2cc(OC)c(OC)c(OC)c2)c2cc(Cl)c3cccnc3c2O)cc1 (stereo unspecified) | -19.5% (inactive) | – |
| COc1ccc(C2C(=O)N(C3CCCCCC3)CC(=O)N2CCc2ccc(Cl)cc2)cc1OC (stereo unspecified) | -0.397% (inactive) | – |

| SMILES | activity, negative = inhibition | Potency |
| --- | --- | --- |
| COc1cc(/C=C/C(=O)N2CCc3ccccc3C2)cc(OC)c1OC | 14.2% (inactive) | – |
| COc1ccc2c(c1)Cc1sc(NC(=O)c3ccccc3Br)nc1-2 | – | 7.08 µM (active) |
| CN(C)CCNC(=O)c1ccc(-c2cn3c(-c4ccc(Oc5ccccc5)cc4)cnc3cn2)cc1 | – | 11.2 µM (active) |
| Cc1cccc(CS(=O)(=O)c2ncc(Cl)c(C(=O)Nc3ccc(F)cc3)n2)c1 | – | 6.31 µM (active) |
| CCOC(=O)CCC(NC(=O)c1ccc(CNc2nc3cc(C(F)(F)F)ccc3nc2C(=O)OCC)cc1)C(=O)OCC (stereo unspecified) | 0% (inactive) | – |
| Fc1cccc(Cc2c(-c3ccc(Cl)cc3)nc3ccc(Cl)cn23)c1 | -4.59% (inactive) | – |
| N=C1C(c2nc3ccccc3s2)=C(O)CN1NC(=O)c1ccc([N+](=O)[O-])cc1 | – | 7.08 µM (active) |
| O=C(/C=C/Nc1ccccc1)c1cnc(-c2ccccc2)s1 | 1.26% (inactive) | – |
| Brc1ccc2nc(-c3ccccc3)c(Cc3ccccc3)n2c1 | – | 12.6 µM (active) |
| COc1ccc(-c2nc(CN3CCC(C(=O)NCCN(CC(C)C)CC(C)C)CC3)c(C)o2)cc1OC | -4.59% (inactive) | – |
| Fc1ccc2[nH]c3c(N4CCN(Cc5ccc6c(c5)OCO6)CC4)ncnc3c2c1 | – | 17.8 µM (active) |
| CC1(C)C=Cc2c(ccc(C(=O)/C=C/c3ccccc3)c2O)O1 | -2.51% (inactive) | – |
| Cc1ccc(CCNC(=O)c2nnc(Cc3cccc(F)c3)o2)cc1 | -9.99% (inactive) | – |
| CCOC(=O)C1=CC[C@@H](c2ccccc2)N(S(=O)(=O)c2ccc(C)cc2)[C@H]1c1cccc(OC)c1 | -9.22% (inactive) | – |
| O=C(CCc1ccc(O)cc1)NN=Cc1cc(Br)ccc1O | -15.4% (inactive) | – |
